The values below come from PubChem BioAssay (NCATS).

Results filed as inconclusive are left out. A number with no mark means an inactive call. Active and inactive are the calls of the source. Calls follow the shape of the dose curve; as a rule, active = well fitted curve in the direction sought with a large enough effect; inconclusive = small, poorly fitted or top-dose-only effect, or another doubt; inactive = no such curve, though single readings can be large; an effect the other way counts as inactive or inconclusive.

Test [1] relates to NIH3T3. In words: Cytotoxic Profiling of Annotated Libraries Using Quantitative High-Throughput Screening (AID 1296008). Also: nearly all actives have a fitted effect of over 60% in size. Conditions: Five cell lines viability, CellTiter-Glo ATP luminescence, 48-72 h; max response: stronger effect = lower value. The procedure, abridged:
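Compounds were pin-transferred onto cells and incubated 48 or 72 hr at 37 degree Celsius, 95% humidity. CellTiter-Glo was added, plates sat 10 min at room temperature, then ATP-coupled luminescence was imaged as the viability read-out.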
A general note: In ATP-based viability assays light output follows the ATP content of the culture.

Test [2] has as its system HEK293T. In words: qHTS assay to identify novel small-molecules to repurpose for Merkel cell carcinoma treatment (AID 1296009). Also: nearly all actives have a fitted effect of over 60% in size. Conditions: MCC and control cell lines, CellTiter-Glo viability, 72 h; at 44.8 µM (top of the series) unless noted. The procedure, abridged: (§1)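 Viability readout: ATP luminescence (CellTiter-Glo) after 72 hr drug exposure at 37 degree celsius. Dose-response format was 8 points for NPC and 11 points for MIPE; data normalized to in-plate controls.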
(In general: Quantitative high-throughput screening tests each substance at several concentrations.)

Another test concerns C33A. Put plainly: Primary qHTS to identify gynecologic anti-cancer compounds using libraries of approved drugs and bioactive compounds (AID 1345084). Also: nearly all actives have a fitted effect of over 55% in size. Conditions: Gynecologic cancer cell panel viability, ATPlite luminescence, 48 h; series mostly up to 57.5 µM. The essentials:
(§2)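 Cell viability after 48 h drug treatment, ATPlite luminescence readout; five doses.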

For the next test, the system named is CASKI. The test is described as above. Conditions: Gynecologic cancer cell panel viability, ATPlite luminescence, 48 h; series mostly up to 57.5 µM. The procedure, abridged: as §2
In the next test the test system is Es-2. The description is as above. The conditions noted are these: Gynecologic cancer cell panel viability, ATPlite luminescence, 48 h; series mostly up to 57.5 µM. The procedure, abridged: as §2
The next test has as its system HeLa. The test is described as above. Conditions: Gynecologic cancer cell panel viability, ATPlite luminescence, 48 h; series mostly up to 57.5 µM. The essentials:
as §2

In test [3] the test system is Hek293T. The description is as above. The conditions noted are these: Gynecologic cancer cell panel viability, ATPlite luminescence, 48 h, control line for the selectivity index; series mostly up to 57.5 µM. The essentials:
as §2

A further test has as its system JEG-3. The description is as above. Conditions: Gynecologic cancer cell panel viability, ATPlite luminescence, 48 h; series mostly up to 57.5 µM. The procedure, abridged:
as §2

The subject of a further test is OV90. Described as above. The conditions noted are these: Gynecologic cancer cell panel viability, ATPlite luminescence, 48 h; series mostly up to 57.5 µM. The essentials:
as §2

The next test has as its system PA-1. The description is as above. Conditions: Gynecologic cancer cell panel viability, ATPlite luminescence, 48 h; series mostly up to 57.5 µM. The procedure, abridged: as §2
The subject of the next test is SKOV3. The description is as above. Conditions: Gynecologic cancer cell panel viability, ATPlite luminescence, 48 h; series mostly up to 57.5 µM. The essentials: as §2
In another test the test system is MCC-13. Put plainly: qHTS assay to identify novel small-molecules to repurpose for Merkel cell carcinoma treatment (AID 1296009). Also: nearly all actives have a fitted effect of over 60% in size. Conditions: MCC and control cell lines, CellTiter-Glo viability, 72 h; series mostly up to 46 µM. The procedure, abridged:
as §1

The subject of a further test is MCC-26. The test is described as above. The conditions noted are these: MCC and control cell lines, CellTiter-Glo viability, 72 h; series mostly up to 46 µM. The essentials: as §1
Another test has as its system MKL-1. The description is as above. Conditions: MCC and control cell lines, CellTiter-Glo viability, 72 h; series mostly up to 46 µM. The essentials:
as §1

Another test relates to MKL-2. Described as above. Conditions: MCC and control cell lines, CellTiter-Glo viability, 72 h; series mostly up to 46 µM. The essentials: as §1
A further test deals with UISO. Described as above. The conditions noted are these: MCC and control cell lines, CellTiter-Glo viability, 72 h; series mostly up to 46 µM. The essentials: as §1
Another test has as its system WaGa. The description is as above. Conditions: MCC and control cell lines, CellTiter-Glo viability, 72 h; series mostly up to 46 µM. The procedure, abridged: as §1
A further test has as its system CAOV3. Put plainly: Primary qHTS to identify gynecologic anti-cancer compounds using libraries of approved drugs and bioactive compounds (AID 1345084). Also: nearly all actives have a fitted effect of over 55% in size. The conditions noted are these: Gynecologic cancer cell panel viability, ATPlite luminescence, 48 h; series mostly up to 57.5 µM. The essentials:
as §2

Test [4] has as its system NIH3T3. Put plainly: qHTS assay to identify novel small-molecules to repurpose for Merkel cell carcinoma treatment (AID 1296009). Also: nearly all actives have a fitted effect of over 60% in size. The conditions noted are these: MCC and control cell lines, CellTiter-Glo viability, 72 h; at 44.8 µM (top of the series) unless noted. The essentials:
as §1
% is scaled to controls: 0 for no effect and ±100 for the full control effect; potency is read from the fitted curve at half-maximal effect.

As to `CCNC(=O)[C@H]1O[C@@H](n2cnc3c(N)nc(NCCc4ccc(CCC(=O)O)cc4)nc32)[C@H](O)[C@@H]1O`, the max response in the test on NIH3T3 [1] was -6.33%. Besides, in the test with HEK293T [2], the compound was classed as inactive. The Potency result in the test with C33A, in the test with CASKI, in the test on Es-2, in the test with HeLa, in the test on Hek293T [3] and in the test on JEG-3 was “inactive” each time. Also, the Potency result in the test on OV90, in the test on PA-1 and in the test on SKOV3 was “inactive” in each case.
In the case of `CNC(=O)c1c(I)c(NC(=O)CCCCC(=O)Nc2c(I)c(C(=O)O)c(I)c(C(=O)NC)c2I)c(I)c(C(=O)O)c1I`, the max response in the test with NIH3T3 [1] was -3.88%. Besides, the Potency entry with MCC-13, in the test with MCC-26, in the test on MKL-1, in the test on MKL-2, with UISO and with WaGa was “inactive” in each case. The Potency entry with C33A, in the test with CAOV3, with CASKI, in the test with Es-2, in the test with HeLa and in the test with Hek293T [3] was “inactive” throughout. Also, the Potency entry in the test with JEG-3, in the test on OV90, with PA-1 and in the test with SKOV3 was “inactive” in each case.
For `COc1cccc2c1C(=O)c1c(O)c3c(c(O)c1C2=O)C[C@@](O)(C(=O)CO)C[C@@H]3O[C@H]1C[C@H](N)[C@H](O[C@@H]2CCCCO2)[C@H](C)O1`, the Potency is 0.188 µM (active) with NIH3T3 [1]; 3.76 µM (active) in the test on MCC-13; 7.5 µM (active) with MCC-26; 0.0944 µM (active) in the test with MKL-1; 0.0473 µM (active) in the test with MKL-2; 2.99 µM (active) in the test with UISO. The Potency with C33A is 10 µM (active); in the test on CASKI, 12.6 µM (active); in the test with Es-2, 7.08 µM (active); with Hek293T [3] it was 10 µM (active); in the test with PA-1, 2.51 µM (active); in the test on SKOV3, 12.6 µM (active). Besides, the Potency result in the test with HeLa was “inactive”.
With `Cc1ccc(O)c(-n2nc3ccccc3n2)c1`, the max response in the test on NIH3T3 [1] is 0.367%. Also, the Potency result with MCC-13, with MKL-1, in the test with MKL-2, with UISO, with WaGa and in the test on C33A was “inactive” throughout. Further, the Potency result in the test on Es-2, in the test on HeLa, in the test on Hek293T [3], in the test with JEG-3, in the test on PA-1 and in the test with SKOV3 was “inactive” throughout. The Potency with OV90 is 3.55 µM (active).
As to `CCCC(=O)OC[C@@H](OC(=O)CCC)[C@@H](OC(=O)CCC)[C@H](Cn1c2nc(=O)[nH]c(=O)c-2nc2cc(C)c(C)cc21)OC(=O)CCC`, the compound was classed as inactive in the test with NIH3T3 [1] and with NIH3T3 [4]. Besides, the Potency entry in the test with MCC-13, with C33A, with CASKI, in the test with Es-2, in the test on HeLa and in the test with Hek293T [3] was “inactive” throughout. Besides, the Potency result with PA-1 and in the test on SKOV3 was “inactive” each time. Also, the Potency in the test on MKL-1 is 6.68 µM (active); with MKL-2 it was 3.35 µM (active); in the test on WaGa, 4.22 µM (active).
`O=C(O)Cc1cccc(-c2cc(CCCCCCc3ccc(O[C@H]4O[C@H](CO)[C@@H](O)[C@H](O)[C@@H]4O)c(-c4cccc(CC(=O)O)c4)c3)ccc2O[C@H]2O[C@H](CO)[C@@H](O)[C@H](O)[C@@H]2O)c1`: the max response with NIH3T3 [1] is 2.37%. The activity change, negative = cytotoxicity in the test with MCC-13 was 9.04% [at 0.597 µM]; with MCC-26, 4.83% [at 0.597 µM]; with MKL-1, 6.03% [at 0.597 µM]; in the test on MKL-2 it was 5.84% [at 0.597 µM]; in the test with UISO, 19.7% [at 0.597 µM]; with WaGa, 8.43% [at 0.597 µM]. The activity change, negative = cytotoxicity in the test with C33A was -0.854% [at 0.462 µM]; with CAOV3, 12.9% [at 0.462 µM]; in the test on CASKI it was -1.06% [at 0.462 µM]; in the test with Es-2, 2.88% [at 0.462 µM]; in the test on HeLa, 7.81% [at 0.462 µM]; with Hek293T [3], 0.655% [at 0.462 µM]. Moreover, the activity change, negative = cytotoxicity is 24.2% [at 0.462 µM] in the test with JEG-3, 11.3% [at 0.462 µM] in the test on OV90 and 22.2% [at 0.462 µM] in the test with PA-1.
For the compound `COC(=O)c1nc(Cl)c(Cl)nc1N`, the Potency was 10.6 µM (active) in the test on NIH3T3 [1]; 0.944 µM (active) in the test on MCC-13; 1.33 µM (active) in the test with MKL-1; 0.299 µM (active) in the test with MKL-2; 6.68 µM (active) in the test on UISO; 1.5 µM (active) with WaGa. The Potency in the test with C33A was 8.91 µM (active); in the test with HeLa, 7.08 µM (active); in the test on Hek293T [3], 14.1 µM (active); with PA-1 it was 14.1 µM (active).
Turning to `CN(C)c1ccc(N=NS(=O)(=O)O)cc1`, in the test with NIH3T3 [1], the max response is 2.87%. For the same compound, the Potency result in the test on MCC-13, in the test on MCC-26, in the test with C33A, with CASKI, with Es-2 and in the test with HeLa was “inactive” throughout. Moreover, the Potency result with Hek293T [3] is “inactive”. The Potency with MKL-1 is 5.12 µM (active); in the test on MKL-2, 6.44 µM (active); in the test with WaGa, 40.7 µM (active).
With `O=C(CCN1CCN(CCO)CC1)N1c2ccccc2Sc2ccc(C(F)(F)F)cc21`, the max response in the test on NIH3T3 [1] is 1.15%. Besides, the Potency result in the test on MCC-13, with MCC-26, with MKL-1, in the test with MKL-2, in the test on UISO and in the test with WaGa was “inactive” in each case. Moreover, the Potency result in the test on C33A, with CASKI, with Es-2, in the test on HeLa, in the test on Hek293T [3] and in the test with JEG-3 was “inactive” in each case. Moreover, the Potency entry in the test on OV90, in the test with PA-1 and with SKOV3 was “inactive” in each case.
For `CCCCCCOc1ccccc1C(N)=O`, in the test on NIH3T3 [1], the max response was -8.29%. Moreover, the Potency entry in the test with MCC-13, in the test on MKL-1, with MKL-2, in the test on C33A, with CAOV3 and with CASKI was “inactive” in each case. For the same compound, the Potency result in the test with Es-2, with HeLa, in the test with Hek293T [3], in the test on JEG-3, with OV90 and with PA-1 was “inactive” throughout. In the test on SKOV3, the Potency entry is “inactive”.
Turning to `CCCCCCCCCCCCCCCC(=O)OC(C)C`, the result in the test on NIH3T3 [1] and in the test with NIH3T3 [4] was inactive. For the same compound, the Potency result with MCC-13, with MCC-26, in the test with MKL-1, with MKL-2, in the test on UISO and with WaGa was “inactive” each time. In addition, the Potency entry in the test with C33A, in the test on CASKI, in the test on Es-2, in the test on HeLa, in the test on Hek293T [3] and in the test with JEG-3 was “inactive” in each case. Besides, the Potency result in the test with OV90, with PA-1 and with SKOV3 was “inactive” throughout.
With `CC1(C)S[C@@H]2[C@H](NC(=O)[C@H](N)c3ccc(O)cc3)C(=O)N2[C@H]1C(=O)O`, the outcome with NIH3T3 [1], with HEK293T [2] and in the test on NIH3T3 [4] was inactive. Moreover, the Potency result with CASKI, with Es-2, with HeLa, in the test with Hek293T [3], with JEG-3 and in the test with OV90 was “inactive” each time. The Potency result in the test on PA-1 and in the test on SKOV3 was “inactive” throughout.
